We go through 27 compounds from PubChem BioAssay (Tox21).

The nature of experiment [1]: qHTS assay for small molecule agonists of the p53 signaling pathway (AID 651631; calls by dose curve; also: nearly all actives have a fitted effect of over 15% in size). An outline of the steps: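 Readout was fluorescence from the LiveBLAzer FRET substrate, applied for 2 h at room temperature after 16 h compound exposure at 37 °C. Cells were the p53RE-bla HCT-116 line, with beta-lactamase driven by p53 response elements.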
(qHTS replaces the single test concentration by a dilution series.)

The nature of experiment [2]: qHTS assay for small molecules that induce genotoxicity in human embryonic kidney cells expressing luciferase-tagged ATAD5 (AID 651632). Also: nearly all actives have a fitted effect of over 15% in size. Also: potency is read from the fitted curve at half-maximal effect. An outline of the steps: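 Quantitative HTS in HEK293T expressing luciferase-tagged ATAD5, whose levels rise upon DNA damage. Exposure ran 16 hr at 37C and 5% CO2, with luminescence read 30 min after Amplite addition at room temperature.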

A short description of experiment [3]: qHTS assay for small molecule agonists of the p53 signaling pathway - cell viability (AID 651633; calls by dose curve; also: series mostly up to about 83 µM; nearly all actives have a fitted effect of over 30% in size). An outline of the steps: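 p53RE-bla cells were treated with compound for 16 hours at 37 C. Cytotoxicity was then measured as CellTiter-Glo luminescence after 30 min at room temperature.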
Experiment [4] can be described thus: qHTS assay for small molecules that induce genotoxicity in human embryonic kidney cells expressing luciferase-tagged ATAD5 - cell viability (AID 651634; calls by dose curve; also: nearly all actives have a fitted effect of over 25% in size). An outline of the steps: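 After 15.5 hr incubation with compound at 37C, 5% CO2, HEK293T ATAD5-luciferase cells received CellTiter-Fluor reagent; fluorescence intensity was quantified following 30 min at 37C.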

Experiment [5] in a line: qHTS assay for small molecule disruptors of the mitochondrial membrane potential - cell viability (AID 720634; calls by dose curve;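 also: human HepG2 liver cancer cells; series mostly up to about 83 µM; nearly all actives have a fitted effect of over 20% in size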). An outline of the steps:
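ATP-based luminescent viability readout (CellTiter-Glo, 30 min, room temperature) in HepG2 cells multiplexed with the m-MPI membrane potential dye; compound exposure lasted 1 hr at 37 C.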

Experiment [6] can be described thus: qHTS assay to test for compound auto fluorescence at 590 nm (red) in HepG2 cells (AID 720674). An outline of the steps: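 Fluorescence at 590 nm emission following 540 nm excitation was recorded from HepG2 wells one hour after compound transfer, with DMSO-only wells as vehicle and Rose Bengal sodium equivalency as the scale.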
Experiment [7] is described as follows: qHTS assay to test for compound auto fluorescence at 535 nm (green) in HepG2 cells (AID 720675).
A short description of experiment [8]: qHTS assay to test for compound auto fluorescence at 460 nm (blue) in HEK293 cells (AID 720678). An outline of the steps:
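HEK293 cells (2,000/well, medium with 10% dialyzed FBS) attached 4-5 hr, then exposed to compound overnight at 37C, 5% CO2. Blue fluorescence read at 405/460 nm, with triamterene as reference fluorophore.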

Experiment [9] can be described thus: qHTS assay to test for compound auto fluorescence at 590 nm (red) in HEK293 cells (AID 720679). An outline of the steps: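 HEK293 cells (2,000/well, 10% dialyzed FBS) attached 4-5 hr, then dosed with compound or DMSO and incubated overnight at 37C, 5% CO2. Red fluorescence read at 540/590 nm, Rose Bengal sodium as reference fluorophore.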
Experiment [10] can be described thus: qHTS assay for small molecule disruptors of the mitochondrial membrane potential (AID 720635). Also: potency is read from the fitted curve at half-maximal effect. An outline of the steps:
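HepG2 cells exposed to compound 1 hr at 37C, then Mito-MPS dye 30 min. Ratio read of aggregate (540/590 nm) versus monomer (490/535 nm) fluorescence.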

Molecules are shown by their SMILES. Values without a mark were called inactive. Inconclusive results are not listed. Calls of active or inactive are those of the source. Unless noted, calls follow the shape of the dose curve; as a rule, active = well fitted curve in the direction sought with a large enough effect in the repeat runs; inconclusive = weak or mixed curves; inactive = no such curve, though single readings can be large; an effect the other way counts as inactive or inconclusive.

With `CC(C)Cc1nccs1`, the Potency result in experiment [1], in experiment [2], in experiment [3], in experiment [4], in experiment [5] and in [8] was “inactive” each time. The compound was called inactive in experiment [6], in experiment [7] and in [9].
Consider `O=P(c1ccccc1)(c1ccccc1)c1ccccc1`, for which the Potency entry in experiment [1], in [2], in experiment [3], in experiment [4], in experiment [5] and in experiment [8] was “inactive” each time. For the same compound, the outcome in experiment [6], in experiment [7] and in experiment [9] was inactive.
Turning to `CCCCCCC/C=C/C=O`, the Potency result in [1], in [2], in experiment [3], in experiment [4], in experiment [5] and in experiment [8] was “inactive” each time. Further, the compound was called inactive in experiment [6] and in [9].
For `CC(C)CCCCCOC(=O)CS`, the Potency result in experiment [1], in experiment [2], in [3], in experiment [4], in [5] and in experiment [8] was “inactive” in each case. Also, the compound was called inactive in experiment [6], in [7] and in experiment [9].
Take `CC(C)=CCC/C(C)=C/C=N/O`: the Potency result in [1], in experiment [2], in experiment [3], in experiment [5], in experiment [10] and in experiment [8] was “inactive” throughout. Moreover, the compound was called inactive in experiment [6] and in [9].
As to `CCCCOC(=O)CC#N`, the Potency result in experiment [1], in [2], in [3], in experiment [4], in [5] and in experiment [8] was “inactive” in each case. Besides, the result in [6] and in experiment [9] was inactive.
In the case of `Cc1ccc(S(=O)(=O)NC(=O)NC2CCCC2)cc1`, the Potency entry in experiment [1], in experiment [2], in experiment [3], in experiment [5], in experiment [10] and in experiment [8] was “inactive” throughout. The outcome in experiment [6], in [7] and in experiment [9] was inactive.
In the case of `O=C1c2ccccc2C(=O)C1c1ccc2ccccc2n1`, the Potency result in [1], in experiment [3], in [4] and in [8] was “inactive” in each case. The Potency in experiment [2] is 76.2 nM (active); in experiment [10], 340 nM (active). Moreover, the outcome in [6], in experiment [7] and in experiment [9] was inactive.
Take `CC(=O)c1cccnc1`: the Potency entry in [1], in experiment [2], in [3], in [5], in experiment [10] and in experiment [8] was “inactive” each time. Moreover, the outcome in [6], in experiment [7] and in [9] was inactive.
`NCCOCCOCCN`: the Potency result in [1], in [2], in [3], in experiment [4], in experiment [5] and in experiment [8] was “inactive” in each case. Further, the result in experiment [6], in [7] and in experiment [9] was inactive.
With `Nc1ccc(F)cc1F`, the Potency result in experiment [1], in [2], in experiment [3], in experiment [5], in experiment [10] and in experiment [8] was “inactive” in each case. The result in [6], in experiment [7] and in [9] was inactive.
As for `CC/C=C/CCO`, the Potency result in experiment [1], in experiment [2], in [3], in experiment [4], in [5] and in experiment [8] was “inactive” in each case. The result in experiment [6], in [7] and in experiment [9] was inactive.
As for `Oc1ccc(CCNCCCCCCNCCc2ccccc2)cc1O`, the Potency entry in [1], in experiment [2], in [3], in [4], in [5] and in experiment [8] was “inactive” in each case. The compound was called inactive in [6] and in experiment [9].
`Cc1nc(C)c(C)nc1C`: the Potency entry in experiment [1], in experiment [2], in experiment [3], in experiment [4], in experiment [5] and in experiment [8] was “inactive” throughout. Moreover, the compound was classed as inactive in experiment [6] and in [9].
On to `O=C(O)COCC(=O)O`, for which the Potency result in [1], in [2], in [3], in experiment [4], in [5] and in experiment [8] was “inactive” each time. Besides, the compound was called inactive in experiment [6], in experiment [7] and in [9].
For the compound `COc1cc(CNC(=O)CCCC/C=C/C(C)C)ccc1O`, the Potency result in experiment [1], in [2], in [3], in experiment [4], in experiment [5] and in [8] was “inactive” in each case. In addition, the compound was called inactive in experiment [6] and in experiment [9].
For `O=C(O)c1ccncc1`, the Potency result in [1], in experiment [2], in [3], in [5] and in experiment [8] was “inactive” each time. Also, the compound was called inactive in experiment [6], in experiment [7] and in experiment [9].
Consider `Cc1ccc(NC(=O)c2ccc(CN3CCN(C)CC3)cc2)cc1Nc1nccc(-c2cccnc2)n1`, for which the Potency result in experiment [1], in experiment [2], in [3], in experiment [5] and in [8] was “inactive” in each case. Further, the Potency in [10] was 2110 nM (active). The result in experiment [6], in experiment [7] and in experiment [9] was inactive.
Consider `CC(C)(C)NCC(O)COc1ccc(NC(=O)NC2CCCCC2)cc1` (stereo unspecified), for which the Potency entry in [1], in experiment [2], in [3], in experiment [4] and in experiment [8] was “inactive” in each case. The outcome in [6], in experiment [7] and in [9] was inactive.
As to `N#CCCCC(C#N)CCC#N` (stereo unspecified), the Potency entry in experiment [1], in experiment [2], in experiment [3], in experiment [5], in [10] and in [8] was “inactive” each time. For the same compound, the compound was called inactive in experiment [6], in experiment [7] and in experiment [9].
Turning to `CCCCCCCCCCCCN1CCOCC1`, the Potency result in [1], in [2], in [3], in [4], in experiment [5] and in [8] was “inactive” throughout. Also, the compound was called inactive in experiment [6], in experiment [7] and in experiment [9].
In the case of `O=C(c1ccc(Cl)cc1)c1ccc(Cl)cc1`, the Potency entry in experiment [1], in experiment [2], in experiment [3], in [4], in [5] and in experiment [8] was “inactive” in each case. Besides, the compound was classed as inactive in experiment [6] and in experiment [9].
Consider `CS(C)=O`, for which the Potency entry in experiment [1], in experiment [2], in experiment [3], in experiment [4], in [5] and in experiment [8] was “inactive” in each case. Moreover, the call in experiment [6], in experiment [7] and in [9] was inactive.
For `O=C(OCCOCCOCCOC(=O)c1ccccc1)c1ccccc1`, the Potency result in [1], in [2], in experiment [3], in experiment [4], in experiment [5] and in experiment [8] was “inactive” in each case. Further, the result in [6], in experiment [7] and in experiment [9] was inactive.
As for `CCOc1ccc(NC(C)=O)cc1N`, the Potency result in [1], in experiment [2], in experiment [3], in experiment [5] and in experiment [8] was “inactive” throughout. Moreover, the compound was called inactive in experiment [6], in experiment [7] and in [9].
As to `C=CCCC`, the Potency result in experiment [1], in experiment [2], in experiment [5], in [10] and in experiment [8] was “inactive” throughout. In addition, the outcome in experiment [6], in [7] and in experiment [9] was inactive.
Turning to `CCCCOc1ccc(N)cc1`, the Potency result in experiment [1], in experiment [2], in [4], in [5] and in experiment [8] was “inactive” in each case. The compound was classed as inactive in [6], in experiment [7] and in experiment [9].
